Shown are actives, neighbours in structure and some others; about 19% of the full set was active somewhere.
HT1080 IDH1KD tx: qHTS for induction of synthetic lethality in tumor cells producing 2HG: qHTS for the HT-1080-IDH1KD cell line | Potency, µM (series often up to 46.1 µM), inactives show at the highest dose activity, negative = toxicity, hits mostly cytotoxic | HT-1080 IDH1 knockdown viability, ATP luminescence, 48 h | AID 686971, 2013 | 360,000 tested, 2% active;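 also: 0% = DMSO wells and -100% = cell-free medium wells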
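Knockdown cells (IDH1KD HT-1080) received compounds 2 h after plating at 750 cells/well and were kept 48 h at 37 °C in 5% FBS RPMI. A CellTiter-Glo luminescence read gave % activity for curve fitting.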
KB-3-1 tox: qHTS assay for MDR1-selective chemotherapeutics: Primary screen using the parental adenocarcinoma cell KB-3-1; KB-3-1 viability, CellTiter-Glo ATP luminescence, 72 h; Potency, µM (highest dose often 46.1 µM), actives largely listed as cytotoxic; 400,000 tested, 1.4% active; AID 1347075, 2019; also: nearly all actives have a fitted effect of over 60% in size
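KB-3-1 parental drug-naive adenocarcinoma cells in DMEM/10% FBS, incubated 72 h at 37 C with pin-transferred compounds across a concentration series. Viability by CellTiter-Glo luminescence; concentration-response curves fitted after normalization.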
DT40 TDP1 no CPT: qHTS for Inhibitors of human tyrosyl-DNA phosphodiesterase 1 (TDP1): qHTS in cells in absence of CPT; Potency, µM (series often up to 46.2 µM), for the others: at the highest dose activity change, negative = growth inhibition, hits mostly inhibitors; AID 686978, 2013; 420,000 tested, 15% active; DT40 Tdp1-/- hTDP1 cells, no CPT, ATP luminescence, 48 h; also: nearly all actives have a fitted effect of over 55% in size
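A cellular qHTS used chicken DT40 cells lacking endogenous Tdp1 but carrying stably transfected human TDP1. Compounds were applied without camptothecin, and cell growth kinetics were judged by ATP-dependent luminescence after ≥48 hr.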
KB-V1 cytotox: qHTS assay for MDR1-selective chemotherapeutics: Primary screen using the drug-selected MDR subline cells KB-V1. KB-V1 MDR cells viability, CellTiter-Glo, 72 h. Potency, µM (highest dose often 46.1 µM), actives largely listed as cytotoxic. 400,000 tested, 3.4% active. AID 1347076, 2019; also: nearly all actives have a fitted effect of over 60% in size
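qHTS viability screen in drug-selected KB-V1 MDR cells: 72 h compound treatment at 37 degrees C, ATP luminescence end point.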
HT1080-NT tox: qHTS for induction of synthetic lethality in tumor cells producing 2HG: qHTS for the HT-1080-NT fibrosarcoma cell line; HT-1080-NT fibrosarcoma viability, CellTiter-Glo ATP luminescence, 48 h; Potency, µM (titrated, usually from 46.1 µM), for the others: top-dose activity, negative = less viability, usual class: cytotoxic; 360,000 tested, 1.6% active;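 also: NT is the 2HG producing partner of a matched IDH1 knockdown line; 0% = DMSO-treated cells and -100% = media-only wells without cells; nearly all actives have a fitted effect of over 55% in size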
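Viability by CellTiter-Glo luminescence after 48 h compound exposure at 37C of HT-1080-NT cells (750/well, RPMI, 5% FBS). % activity scaled between DMSO wells and medium-only wells, then curve-fitted and categorized by curve class.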
DT40 TDP1 CPT: qHTS for Inhibitors of human tyrosyl-DNA phosphodiesterase 1 (TDP1): qHTS in cells in presence of CPT; chicken DT40 Tdp1-/-;hTDP1 cells + 20 nM CPT, ATP luminescence, 48 h; 420,000 tested, 12% active; Potency, µM (top dose mostly 46.2 µM), for the others: at the highest dose activity change, negative = growth inhibition, most hits filed as inhibitors; also: nearly all actives have a fitted effect of over 55% in size
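Cell growth measured by CellTiter-Glo luminescence after a minimum 48 h, 37 C compound exposure with 20 nM CPT in Tdp1-knockout DT40 cells stably expressing hTDP1, seeded 400/well; qHTS titration format.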
* hit, by the source's call; i = inactive; ? = inconclusive; . = no result given; [ ] = another dose, or the depositor's remark. Calls follow the shape of the dose curve; as a rule, active = well fitted curve in the direction sought with a large enough effect; inconclusive = small, poorly fitted or top-dose-only effect, or another doubt; inactive = no such curve, though single readings can be large; an effect the other way counts as inactive or inconclusive. Unless noted, % is scaled to controls: 0 for no effect and ±100 for the full control effect; potency is read from the fitted curve at half-maximal effect.

SMILES	HT1080 IDH1KD tx	KB-3-1 tox	DT40 TDP1 no CPT	KB-V1 cytotox	HT1080-NT tox	DT40 TDP1 CPT
S=C(NCCc1ccccc1)NCCN1CCOCC1	3.5%	i	9.0%	?	7.6%	-18.2%
CC(C)(C)c1ccc(OCCOc2ccc(C(C)(C)C)cc2NC=O)c(NC=O)c1	14.6µM*	i	20.6µM*	?	?	20.6µM*
CC(C)Sc1nc2sc(-c3ccccc3)cc2c(=O)n1N	27.9%	i	5.6%	i	?	-6.5%
Cn1cnnc1SCC(=O)Nc1ccc(N2CCCCC2)cc1	3.3%	i	1.4%	i	4.9%	5.8%
Cc1cccc2sc(N(Cc3cccnc3)C(=O)Cc3ccccc3)nc12	.	.	-26.3%	.	.	-23.0%
Cn1c(-c2c(N)n(-c3ccccc3)c3nc4ccccc4nc23)nc2ccccc21	-17.5%	i	?	?	-12.9%	11.6µM*
O=C(c1ccc([N+](=O)[O-])o1)N1CCCCCC1	-4.9%	i	-13.0%	i	2.3%	?
Clc1ccc(NCc2nc3ccccc3n2CCOc2ccccc2)cc1	.	i	20.6µM*	i	.	13µM*
OC1(c2cccnc2)CCN(Cc2ccc3c(c2)CN(Cc2cccc(C(F)(F)F)c2)CCO3)CC1	.	.	25.9µM*	.	.	-21.9%[9.04 µM]
Cc1oc2c(C)c(O)ccc2c(=O)c1-c1ccc2ccccc2n1	-7.2%	i	-14.8%	?	2.8%	-19.3%
O=C(CN1C(=O)NC2(CCCCC2)C1=O)Nc1cccc(Cl)c1Cl	-9.9%	i	?	i	-0.6%	-23.4%
COc1ccc(CC(=O)Nc2cc(S(=O)(=O)N3CCOCC3)ccc2N2CCCC2)cc1	6.7%	i	-12.7%	i	1.5%	0.8%
O=[N+]([O-])c1ccc(/C=N/Nc2nc(-c3ccccc3)c3cc(Br)ccc3n2)o1	22.4%	i	20.6µM*	i	14.4%	16.4µM*
O=C(Nc1ccncc1)c1ccc(-c2ccccc2)cc1	-23.8%	23.1µM*	2.91µM*	i	-9.6%	3.26µM*
O=C(/C=C1\NCC2c3ccccc3CCN2C1=O)c1ccccc1 (configuration not stated)	4.9%	i	?	?	3.2%	?
O=S(=O)(c1ccc(-c2ccon2)s1)N1CCN(CCN2CCOCC2)CC1	4.6%	i	-15.6%	i	-6.1%	2.2%
Cc1ccc(N(CC(=O)NCCc2ccccc2)S(=O)(=O)N(C)C)cc1	.	i	?	i	.	-19.9%
CCCCNC(=S)Nc1ccc2nc(N3CCN(CC)CC3)cc(C)c2c1	?	i	23.1µM*	i	-26.4%	23.1µM*
CCCCN(C)C(=O)c1sc(=O)n(Cc2ccc(Cl)c(Cl)c2)c1C	-16.0%	i	20.6µM*	?	-2.5%	?
O=C(c1cccc(Cl)c1)C1CCCN(C(=O)c2ccoc2)C1 (configuration not stated)	-14.6%	i	-19.2%	?	3.6%	1.8%
CN(C)S(=O)(=O)c1ccc(C(=O)NCCS(=O)(=O)N2CCN(c3ccccc3)CC2)cc1	.	.	?	.	.	-25.0%
COCCCN1C(=O)c2[nH]nc(-c3ccccc3O)c2C1c1ccc(Cl)cc1 (configuration not stated)	?	?	?	i	-21.9%	23.1µM*
CC(=O)/C=C/c1ccc(C)o1	-2.4%	i	?	i	3.2%	16.4µM*
CN(CC(=O)Nc1c(Cl)cccc1Cl)C(=O)C1CC(=O)N(Cc2ccccc2)C1 (configuration not stated)	4.3%	i	0.1%	i	-1.1%	4.6%
Cc1c2cnn(CC(=O)NCc3ccc(F)cc3)c(=O)c2c(C)n1Cc1ccccc1F	.	i	16.4µM*	i	.	?
SMILES	HT1080 IDH1KD tx	KB-3-1 tox	DT40 TDP1 no CPT	KB-V1 cytotox	HT1080-NT tox	DT40 TDP1 CPT
CCCCN1C(=O)C(CC(=O)NC(c2ccccc2)c2ccccc2)CC(C(=O)N(CC)CC)=C1C (configuration not stated)	-9.2%	i	20.6µM*	?	-10.6%	18.4µM*
CN(Cc1ccc([N+](=O)[O-])cc1)c1ccccc1	-2.8%	i	-5.4%	i	-12.5%	-19.1%
O=C(c1ccc([N+](=O)[O-])o1)N1CCN(c2nc3c(Cl)cccc3s2)CC1	-9.8%	?	13µM*	?	-1.1%	20.6µM*
COC(=O)c1cnn(-c2ccc(C(=O)Nc3cc(OC)c(OC)c(OC)c3)cc2)c1N	.	i	?	i	.	?
Cc1ccc(-n2ncc(C(=O)NCC3CCN(C4CCCC4)C3)c2C2CCN(C(=O)OC(C)(C)C)CC2)cc1 (configuration not stated)	?	?	?	i	23.1µM*	?
CCc1nnc(NC(=O)CSc2nccn2Cc2ccc(Cl)cc2)s1	.	i	-28.7%	i	.	-27.0%
O=C(NC1CCCC1)C(c1ccccc1)n1c(-c2ccc3c(c2)CCO3)nc2ccccc21 (configuration not stated)	?	i	?	i	?	?
Cc1ccccc1NNC(=O)C(=O)NNc1ccccc1C	18.4µM*	?	-16.1%	i	-6.9%	-1.8%
CCN(CC)CC1C(=O)N(c2ccc(OC)cc2)C1c1ccccc1 (configuration not stated)	-14.4%	i	?	i	-20.4%	-27.8%
O=C(N/N=C/c1ccc([N+](=O)[O-])o1)c1ccncc1	18.4µM*	i	9.2µM*	i	?	9.2µM*
CC1CN(C(C)C)C(=S)NC1=O (configuration not stated)	6.5%	i	-6.6%	i	6.9%	5.8%
COc1ccccc1-c1noc(-c2ccc(NC3CCCC3)c([N+](=O)[O-])c2)n1	.	i	23.1µM*	i	.	18.4µM*
COC(=O)c1cc(-c2ccc(Cl)cc2)n[nH]1	9.3%	i	-26.1%	i	14.1%	?
CCc1ccc2c(c1)C(=O)C[C@]1(CCC[C@H](C)C1)O2	3.7%	i	?	i	-23.9%	?

Bioassay records (PubChem BioAssay)
